Screening results deposited in PubChem BioAssay by several laboratories.
Shown are actives, neighbours in structure and some others; about 3.7% of the full set was active somewhere.
NALP3 yeast inh: NALP3 inflammasome inhibitors in reconstituted yeast, primary screen, luminescence, uHTS | Yeast reconstituted NLRP3/ASC/caspase-1, beta-gal luminescence, 24 h | inhibition, % at 10 µM | hit rate 0.39% among 330,000 | AID 2825, 2010;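 active = inhibition of 50% or more; inactive = inhibition below 50%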
TIM10 inh: growth inhibitors of isogenic TIM10 control yeast, primary screen, counter-screen for tim10-1 yeast inhibitor project, luminescence, uHTS; S. cerevisiae TIM10 strain growth, BacTiter-Glo luminescence, 24 h; AID 463195, 2010; inhibition, % at 10 µM; hit rate 1.4% among 330,000;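 active = inhibition of 40% or more at the single tested concentration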;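 note: wild-type TIM10 isogenic control strain grown at permissive 25 °C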
PfHsp90 yeast 2: growth inhibition of PfHsp90-expressing yeast, primary screen, antimalarial PfHsp90 inhibitor project, S. cerevisiae, BacTiter-Glo luminescence, single point, set 2. BacTiter-Glo ATP, 48 h; yeast lacking PDR1 and PDR3 efflux regulators. inhibition, % at 9.4 µM. hit rate 0.32% among 310,000. AID 504621, 2011;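 active = every replicate shows inhibition above about 80%, whatever the replicate mean, limit read from the data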
tim10-1 inh: growth inhibitors of tim10-1 mutant yeast, primary screen, luminescence, uHTS; S. cerevisiae tim10-1 ts strain growth, BacTiter-Glo, 24 h; inhibition, % at 20 µM; hit rate 2.2% among 330,000;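 active = inhibition of at least 40%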;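 note: mutant grown at 25 °C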
tim23-1 inh: growth inhibitors of tim23-1 mutant yeast, primary screen, luminescence, uHTS. AID 463212, 2010. inhibition, % at 20 µM. S. cerevisiae tim23-1 growth, BacTiter-Glo luminescence, 24 h. hit rate 1.3% among 330,000;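 active = growth inhibition of the mutant yeast at or above 50%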;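 note: temperature-sensitive mutant grown at 25 °C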
tim10 confirm: growth inhibitors of wild-type TIM10 yeast, confirmation, counter-screen for tim10-1 synthetic lethality project, single concentration, luminescence, S. cerevisiae | shares compounds with TIM10 inh | S. cerevisiae tim10 strain growth, BacTiter-Glo luminescence, 24 h | inhibition, % at 10 µM | hit rate 63% among 4,600;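 active = inhibition of yeast growth at or above a set limit in either of two replicates at 10 µM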; note: this counterscreen used the strain with wild-type TIM10
Large screens that a line does not name were inactive (follow-up assays come after a bar, where shown).

CC(C)c1ccccc1NC(=S)NC1CCCCC1	TIM10 inh 46 | tim10 confirm inactive
CCNS(=O)(=O)c1ccc(NC(=O)c2ccc(Cn3cc([N+](=O)[O-])cn3)o2)cc1	TIM10 inh 47 | tim10 confirm inactive
O=C(COC(=O)c1ccc(O)cc1O)Nc1ccc(Cl)cn1	none
Cc1cc(NC(=O)CSc2ccc(-c3ccc(F)cc3)nn2)no1	none
Cc1ccccc1-c1nnc(SCC(=O)N2CCCC2)o1	none
N/C(=N\OC(=O)Oc1ccccc1)c1cccc([N+](=O)[O-])c1	none
CCOCCCNC(=O)Cn1cnc2c(cnn2-c2ccc(OC)cc2)c1=O	TIM10 inh 50 | tim10 confirm inactive
S=C(NCCc1ccccc1)Nc1ccc(Cl)cc1Cl	TIM10 inh 49 | tim10 confirm 49
Fc1cccc(-c2n[nH]c(=S)n2-c2ccccc2)c1	none
O=C(NCC(c1ccco1)N1CCN(c2ccc(F)cc2)CC1)C(=O)NC1CCCCC1 (stereo not drawn)	none
O=C(Nc1ccccc1C(=O)NCCc1ccccc1)c1ccco1	TIM10 inh 97 | tim10 confirm inactive
Cc1ccc(SCCNC(=S)Nc2ccc(C)c(C)c2)cc1	none
COc1cc(OC)c(N2CC(C(=O)Nc3cccc(C(=O)NC4CC4)c3)CC2=O)cc1Cl (stereo not drawn)	TIM10 inh 82 | tim10 confirm inactive
C/C(CCC(C)C)=N\Nc1ccc(S(N)(=O)=O)cc1[N+](=O)[O-]	TIM10 inh 75 | tim10 confirm inactive
CCC1(c2ccccc2)NC(=O)N(CC(=O)Nc2ccc(OC)nc2)C1=O (stereo not drawn)	none
O=C(Nc1cccc(S(=O)(=O)N2CCCCCC2)c1)C1CC(=O)N(c2ccc3c(c2)OCCO3)C1 (stereo not drawn)	none (no result: PfHsp90 yeast 2)
O=C(Nc1ncn[nH]1)c1ccc([N+](=O)[O-])cc1[N+](=O)[O-]	TIM10 inh 43 (no result: PfHsp90 yeast 2) | tim10 confirm inactive
COc1ccc2cc3cc(C(=O)NCCCN4CCC(C)CC4)oc3nc2c1	TIM10 inh 77 | tim10 confirm 68
O=C1C=C(c2ccc3ccccc3c2)C[C@@H](c2ccc(Cl)cc2)C1	none
Cc1ccc(N2CC(O)=C(c3nc4ccccc4c(=O)[nH]3)C2=N)cc1C	TIM10 inh 47 | tim10 confirm inactive
COc1cccc(/C=N/NC(=O)c2cnccn2)c1O	TIM10 inh 95 | tim10 confirm inactive
CN(C)C(CNC(=O)c1cc(S(=O)(=O)N(C)c2ccc(F)cc2)ccc1Cl)c1cccs1 (stereo not drawn)	none (no result: NALP3 yeast inh, TIM10 inh, tim10-1 inh, tim23-1 inh)
C[C@]12C(=O)N(c3ccccc3)C(=O)N1[C@H]1c3ccccc3OC[C@@H]1[C@H]2c1ccccc1	TIM10 inh 42 | tim10 confirm 47
N/C(=N\OC(=O)/C=C/c1ccccc1)c1cccnc1	none
Oc1ccccc1Cn1c(-c2ccccc2O)nc2ccccc21	TIM10 inh 52 | tim10 confirm inactive
OC(CNCCc1ccc(C(F)(F)F)cc1)COC(c1ccccc1)c1ccccc1 (stereo not drawn)	none
S=C(NCc1ccco1)Nc1cccc(Cl)c1Cl	TIM10 inh 41 (no result: PfHsp90 yeast 2) | tim10 confirm inactive
O=C(N/N=C/c1ccccc1OCc1ccccc1)c1cccnc1	TIM10 inh 40 | tim10 confirm inactive
O=C1NC(=S)N(c2cccc(Cl)c2)C12CCCCC2	TIM10 inh 44 | tim10 confirm inactive
CCCN(CCC)CCCNC(=O)c1cc2cc3ccc(OC)cc3nc2o1	TIM10 inh 65 | tim10 confirm inactive
CNc1cc(C)nc(-n2nc(C)cc2C)n1	none
O=C(Nc1ccc(C2CC2(Cl)Cl)cc1)c1ccccc1Br (stereo not drawn)	TIM10 inh 41 | tim10 confirm inactive
Cc1cccc(NC(=O)CNC(=O)CN2CCN(C)CC2)c1C	none (no result: PfHsp90 yeast 2)
CC(C)Cn1c(N)c(C(=O)COC(=O)c2ccc(Br)cc2)c(=O)n(C)c1=O	none
O=C(CNc1ccc2ccccc2c1)N/N=C/c1ccc(OC(=O)/C=C/c2ccco2)cc1	TIM10 inh 41 | tim10 confirm 36
O=[N+]([O-])c1cccc(/C=N/n2c(C3CCCCC3)n[nH]c2=S)c1	none
Cc1cc(C)n2nc(C(=O)OCC(=O)N3CC(C)CC(C)C3)nc2n1 (stereo not drawn)	none (no result: PfHsp90 yeast 2)
